The record followed here is PubChem BioAssay AID1508622 (National Center for Advancing Translational Sciences (NCATS), 2021).

Activity calls are given as the source filed them. Where a call stands in place of a potency, no number is given. Calls follow the shape of the dose curve; as a rule, active = well fitted activation curve with a large enough effect; inconclusive = small, poorly fitted or top-dose-only effect; inactive = no such curve, though single readings can be large or run the other way.

A short description of the assay: Confirmatory qHTS for Identification of Small Molecule Activators of Huntingtin-Antisense Promoter Activity. The note with it: HEK293 HTT-AS promoter firefly luciferase reporter, 24 h; series mostly up to 57.5 µM. Summed up: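 HEK293 luciferase reporter cells, 2,500/well, cultured 24 h, then exposed to compounds at up to 57.5 uM final for 24 h at 37C. Firefly luciferase luminescence read; normalized to vehicle (0%) and zero RLU (-100%).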
Potency is read from the fitted curve at half-maximal effect.

With `CC(C)c1ccc(NC(=O)c2ccc(F)c(S(=O)(=O)N3CCCCCC3)c2)cc1`, the Potency entry was “inactive”.
For `CCc1cccc2sc(N3CCN(C(=O)c4cc5ccccc5cc4OC)CC3)nc12`, the Potency entry is “inactive”.
For `Cc1[nH]c2ccccc2c1CCNCc1ccc(C=CC(=O)NO)cc1` the value was 1900 nM (active); for `O=S(=O)(NCc1ccc(F)cc1)c1ccc(N2CCCCS2(=O)=O)cc1`, “inactive”; for `CCOc1ccc(/C=C/c2nc(C#N)c(NCc3ccccc3)o2)cc1`, “inactive”.
The result for `Cn1cc(CNCC2CCN(c3ncc(C(=O)NO)cn3)CC2)c2ccccc21` reads “inactive”.
On to `Cc1ccc(-c2nc3sc(CCNS(=O)(=O)c4cc(F)ccc4F)c(C)n3n2)cc1`, for which the Potency entry is “inactive”.
`CCc1ccc(NC(=O)C2CCCN(S(=O)(=O)c3cccc4nsnc34)C2)cc1` (stereo not drawn): the Potency result was “inactive”.
Consider `CN(C)S(=O)(=O)c1ccc(C(=O)NCCSc2c(-c3ccc(Br)cc3)[nH]c3ccccc23)cc1`, for which the Potency entry is “inactive”.
`COc1ccc(Cl)cc1NC(=O)CSc1nccn1-c1ccc(Cl)cc1`: the Potency result is “inactive”.
With `Cc1oc(-c2ccc(C(=O)NCc3ccccc3Cl)cc2)nc1CN1CCc2ccccc21`, the Potency result was “inactive”.
For `COc1cccc(CNC(=O)c2cc3c(-c4ccccc4F)nn(C)c3s2)c1` the value was “inactive”; for `Cc1ccc(N(C)C(=O)Cn2cnc3onc(-c4ccc(F)cc4)c3c2=O)cc1C`, “inactive”; for `COc1ccc(C2(CNC(=O)C(=O)Nc3cccc(C(F)(F)F)c3)CCCC2)cc1OC`, “inactive”.
`Cc1cccc(C(=O)Nc2nc(-c3nnn(-c4cc(F)ccc4F)c3C)ns2)c1`: the Potency entry was “inactive”.
For `CC(C)c1ccc(NC(=O)c2cnc3sc(N4CCCC4)nn3c2=O)cc1` the value was “inactive”.
The result for `CCC1=Nc2cc(C(=O)NC3CCCC3)ccc2Sc2ccc(Cl)cc21` reads “inactive”; that for `COCCNc1nc2c(c(=O)n(C)c(=O)n2C)n1Cc1c(F)cccc1Cl`, “inactive”.
The result for `COc1cc(CN(C(=O)c2ccc(OC(C)C)cc2)c2ccccn2)cc(OC)c1OC` reads “inactive”; that for `O=C(CN1C(=O)C2(SCC(=O)N2c2ccc(F)c(F)c2)c2ccccc21)Nc1cccc(Cl)c1` (stereo not drawn), “inactive”.
Consider `COc1ccccc1C(=O)Oc1c(Sc2ccccc2)c(C)nn1C(C)(C)C`, for which the Potency result was “inactive”.
For `COc1ccc(CCNc2nc3c(c(=O)n(C)c(=O)n3C)n2Cc2ccc(F)cc2)cc1OC` the value was “inactive”; for `COc1ccc(N2CCN(C(CNC(=O)C(=O)NCCc3ccccc3)c3cccnc3)CC2)cc1` (stereo not drawn), “inactive”; for `Cc1cc(C)c(NS(=O)(=O)c2ccc(-c3cnc(C4CC4)o3)cc2)c(C)c1`, “inactive”.
For the compound `Cn1cnc(=N)c2[nH]cnc21`, the Potency result was “inactive”.
Take `COc1ccccc1C1CC(=O)NC(C)=C1C(=O)OC1CCCCCC1` (stereo not drawn): the Potency result is “inactive”.
For the compound `Cc1ccc(C)c(N2CCN(CCCNC(=O)c3cnn(-c4ccccc4Cl)c3C3CCN(C(=O)OC(C)(C)C)CC3)CC2)c1`, the Potency entry is “inactive”.
Regarding `O=S(=O)(Nc1ccc(F)c(C(F)(F)F)c1)c1ccc(N2CCCCS2(=O)=O)cc1`, the Potency result was “inactive”.
Regarding `CCc1ccc(NC(=O)C2CCCN2S(=O)(=O)c2ccc3c(c2)CCCC(=O)N3)cc1` (stereo not drawn), the Potency entry was “inactive”.
Take `O=C(NCc1ccccc1)c1ccc(CSc2nc3cccnc3n2Cc2ccccc2)cc1`: the Potency result is “inactive”.
For the compound `CCOc1ccc(CCNC(=O)CSCc2nc(-c3cccc(C)c3)oc2C)cc1OCC`, the Potency result was “inactive”.
Take `N#CC[C@H](C1CCCC1)n1cc(-c2ncnc3[nH]ccc23)cn1`: the Potency entry is “inactive”.
`COC(=O)C1=C(C)NC(C)=C(C(=O)OCC(C)=O)C1c1ccccc1[N+](=O)[O-]` (stereo not drawn): the Potency entry is “inactive”.
Take `CC(=O)c1ccc(NC(=O)c2ccc(-c3nc(CSc4ccc(C)cc4)c(C)o3)cc2)cc1`: the Potency entry was “inactive”.
For `COc1ccc(-c2nnc(C3CCN(C(=O)c4ccccc4F)CC3)o2)cc1`, the Potency result was “inactive”.
For `CCCOc1ccc(C(=O)Nc2ccc(-c3cc4ccccc4oc3=O)c(C)c2)cc1`, the Potency result was “inactive”.
On to `C[n+]1cc2c3c(ccc2c2ccc4cc5c(cc4c21)OCO5)OCO3`, for which the Potency result is “inactive”.
On to `CCc1cccc(C)c1NC(=O)Cn1cc2c(n1)CCCC2`, for which the Potency entry was “inactive”.
For `CC(C)c1ccc(NC(=O)CSC2=Nc3ccccc3C3=NC(CCC(=O)NCc4ccc(F)cc4)C(=O)N23)cc1` (stereo not drawn) the value was “inactive”; for `COc1ccc(Nc2nc(-c3ccc(C)cc3)nc3ccccc23)c(OC)c1`, “inactive”; for `O=C(Nc1ccc(F)cc1F)c1ccc2c(c1)CCN2S(=O)(=O)c1ccc(Cl)cc1`, “inactive”.
For `COc1ccc(NC(=O)CN2CCCN(S(=O)(=O)c3ccc(Br)cc3)CC2)c(OC)c1` the value was “inactive”.
Regarding `CCc1cccc(C)c1NC(=O)CCCN1C(=O)C(c2ccccc2)Oc2cccnc21` (stereo not drawn), the Potency entry was “inactive”.
